Among the data in PubChem BioAssay are composite z-score, composite Z-score and z-score values, retold here.

The source made the active and inactive calls.

The target of assay [1] is Albumin (Bos taurus) (UniProt P02769). Put plainly: bovine serum albumin binders on microarray, profiling panel, artefact control for SMM control protein annotation, biochemical, small-molecule microarray, Alexa647 label, 635/667 nm fluorescence (AID 1118).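 Also: score merges 667 nm emission intensity and signal-to-noise per printed compound spot.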 As to conditions: BSA-A647 binding, fluorescence 635 nm, higher = more signal.
The nature of assay [2]: small-molecule microarray binders of probe aXIP, primary screen, biochemical, NeuroSMM set, 635/667 nm fluorescence (AID 1119).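 Also: probe is the protein aXip251-270 applied at 1 µg/mL to compound-printed slides; binding of probe to printed compounds measured as 667 nm fluorescence plus signal to noise.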 As to conditions: higher = more signal, called active from +8 up or from −8 down.
Assay [3] can be described thus: small-molecule binders of probe aNOTCH3, primary screen, biochemical, small-molecule microarray, 635/667 nm fluorescence (AID 1120).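 Also: probe is a biotin-tagged antibody raised against NOTCH3 rather than NOTCH3 protein; score merges spot fluorescence near 667 nm with spot signal to noise.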 As to conditions: higher = more signal.
Assay [4] in a line: small-molecule binders of probe aNOTCH2, primary screen, biochemical, small-molecule microarray, 635/667 nm fluorescence (AID 1121).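 Also: score merges feature fluorescence read at 667 nm with its signal to noise.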 To be noted: higher = more signal.
Assay [5] has as its target Carbonic anhydrase 2 (Homo sapiens) (UniProt P00918). The assay is described as follows: CAII small-molecule binders, profiling panel, biochemical, small-molecule microarray, Alexa647-labelled CAII (AID 1122). To be noted: CAII-A647 binding fluorescence, higher = more signal.
Assay [6] in a line: COS7 lysate on small-molecule microarray, probe aHis, 635 nm (AID 1123).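 Also: z-score combines 667nm fluorescence intensity with signal-to-noise per printed compound spot.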 As to conditions: COS7 cell lysate, fluorescence, higher = more signal.
A short description of assay [7]: compound binding in COS7 lysate, probe aLAP1, primary screen, cell lysate, small-molecule microarray (AID 1124).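 Also: lysate comes from COS7 cells expressing LAP1 and is applied at 0.3 µg/mL; score merges spot fluorescence near 667 nm with signal-to-noise over triplicate slides.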 To be noted: probe aLAP1, fluorescence, higher = more signal.
Assay [8] concerns Sam68 (KHDRBS1). The assay is described as follows: Sam68 small-molecule binders, primary screen, biochemical, small-molecule microarray, 635 nm fluorescence (AID 1125).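 Also: score merges 667 nm channel intensity with signal to noise over triplicate slides.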 As to conditions: small-molecule microarray binding, higher = more signal.
Assay [9] deals with Chordin-like protein 2 (CHRDL2). The assay is described as follows: CHRDL2 small-molecule binders, primary screen, biochemical, small-molecule microarray, 635 nm fluorescence (AID 1126).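 Also: printed compound slides probed with Chrdl2 protein at 4 µg/mL for 1 h at 4 C; score merges 667 nm emission intensity with signal to noise over three replicate slides.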 To be noted: small-molecule microarray binding, fluorescence 635 nm; higher = more signal.
For assay [10], the target named is Concanavalin-A (Canavalia ensiformis) (UniProt P02866). Put plainly: ConA small-molecule binders, primary screen, artefact control for SMM control protein annotation, biochemical, small-molecule microarray, Alexa647 label, 635 nm (AID 1127).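 Also: z combines 667 nm emission intensity with signal-to-noise across three replicate slides.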 To be noted: ConA-A647 binding fluorescence, higher = more signal.
Assay [11] can be described thus: anti-His antibody binders, primary screen, artefact control for SMM control protein annotation, biochemical, small-molecule microarray, 635 nm fluorescence (AID 1128).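 Also: score merges feature fluorescence with signal-to-noise for each printed compound spot.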 As to conditions: anti-His Alexa647 antibody binding, higher = more signal.
The test system of assay [12] is Human papillomavirus type 1a E7 protein (residues 1-88). Put plainly: HPV1a E7 small-molecule binders, primary screen, biochemical, small-molecule microarray, residues 1-88, 635 nm (AID 1129). To be noted: small-molecule microarray binding, fluorescence 635 nm; higher = more signal.
The target in assay [13] is Focal adhesion kinase 1 (Homo sapiens) (UniProt Q05397). The assay is described as follows: small-molecule microarray binders of FAK, primary screen, biochemical, 635/667 nm fluorescence, BSA, DTT (AID 1130).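 Also: composite of spot emission at 667 nm and signal to noise over triplicate slides.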 As to conditions: PTK2 binding, 635 nm fluorescence, higher = more signal.
Assay [14] deals with Fibrinogen (Alexa647-labelled). Put plainly: fibrinogen binders on compound microarrays, profiling panel, artefact control for SMM control-protein annotation, biochemical, small-molecule microarray, 635/667 nm fluorescence (AID 1131).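 Also: z-score merges 667 nm fluorescence with per-spot signal-to-noise over triplicate slides.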 As to conditions: fibrinogen-A647 binding fluorescence, higher = more signal.
Assay [15] concerns the target Follistatin (Homo sapiens) (UniProt P19883). Put plainly: follistatin binders on small-molecule microarrays, primary screen, biochemical, small-molecule microarray, 635/667 nm fluorescence (AID 1132). To be noted: FST binding, 635 nm fluorescence, higher = more signal.
The target in assay [16] is Fibroblast growth factor 2 (Homo sapiens) (UniProt P09038). Put plainly: FGF2 binders on small-molecule microarrays, primary screen, biochemical, small-molecule microarray, 635/667 nm fluorescence (AID 1133). As to conditions: small-molecule microarray binding, FGF2, fluorescence 635/667; higher = more signal.
Assay [17] in a line: mitochondrial membrane potential change in A549 cells, profiling panel, cell-based, JC-1 fluorescence, basal, 24 h, 100 nL (AID 1138).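 Also: A549 lung adenocarcinoma cells under basal conditions with no added stimulus; test concentration not given here.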 To be noted: higher = more signal.
Assay [18] has as its system Lefty1. The assay is described as follows: Lefty1 binders on small-molecule microarrays, primary screen, biochemical, small-molecule microarray, 635/667 nm fluorescence (AID 1139). As to conditions: small-molecule microarray binding, fluorescence 635/667; higher = more signal.
For assay [19], the system named is wheat germ agglutinin (Triticum aestivum), Alexa647-labelled. Put plainly: wheat germ agglutinin binders on compound microarrays, profiling panel, artefact control for SMM control-protein annotation, biochemical, small-molecule microarray, 635/667 nm fluorescence (AID 1140).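 Also: score merges 667 nm feature emission with signal to noise over triplicate slides.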 To be noted: WGA-A647 binding, 635 nm fluorescence, higher = more signal.
In assay [20] the target is Luciferin 4-monooxygenase (Photinus pyralis) (UniProt P08659). The assay is described as follows: firefly luciferase enzyme inhibitors, primary screen, biochemical, luminescence, purified enzyme, 2006 set (AID 1141).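 Also: cell-free assay with purified firefly luciferase at 100 ng per well in PBS; test concentration not given here.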 To be noted: SteadyGlo luminescence, 30 min, higher = more signal, called active from +8 up or from −8 down.
Chain of Luciferin 4-monooxygenase (Photinus pyralis) (P08659 whole entry, looked up): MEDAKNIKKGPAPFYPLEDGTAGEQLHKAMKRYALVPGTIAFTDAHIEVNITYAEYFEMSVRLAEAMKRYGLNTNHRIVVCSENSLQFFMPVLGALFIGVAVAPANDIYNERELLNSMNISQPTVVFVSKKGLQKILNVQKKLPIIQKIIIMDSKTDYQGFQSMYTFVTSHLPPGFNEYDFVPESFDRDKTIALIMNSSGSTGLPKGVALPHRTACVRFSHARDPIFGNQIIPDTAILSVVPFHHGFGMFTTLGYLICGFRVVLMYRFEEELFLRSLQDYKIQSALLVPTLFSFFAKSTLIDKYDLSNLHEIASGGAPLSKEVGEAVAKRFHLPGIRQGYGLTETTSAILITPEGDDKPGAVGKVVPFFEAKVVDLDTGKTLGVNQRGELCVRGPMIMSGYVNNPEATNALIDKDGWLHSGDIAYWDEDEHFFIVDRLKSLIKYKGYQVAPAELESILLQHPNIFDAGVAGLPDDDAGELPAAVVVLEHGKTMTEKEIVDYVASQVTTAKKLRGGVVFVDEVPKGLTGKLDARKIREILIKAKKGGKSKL

Chain of Albumin (Bos taurus) (P02769 whole entry, looked up): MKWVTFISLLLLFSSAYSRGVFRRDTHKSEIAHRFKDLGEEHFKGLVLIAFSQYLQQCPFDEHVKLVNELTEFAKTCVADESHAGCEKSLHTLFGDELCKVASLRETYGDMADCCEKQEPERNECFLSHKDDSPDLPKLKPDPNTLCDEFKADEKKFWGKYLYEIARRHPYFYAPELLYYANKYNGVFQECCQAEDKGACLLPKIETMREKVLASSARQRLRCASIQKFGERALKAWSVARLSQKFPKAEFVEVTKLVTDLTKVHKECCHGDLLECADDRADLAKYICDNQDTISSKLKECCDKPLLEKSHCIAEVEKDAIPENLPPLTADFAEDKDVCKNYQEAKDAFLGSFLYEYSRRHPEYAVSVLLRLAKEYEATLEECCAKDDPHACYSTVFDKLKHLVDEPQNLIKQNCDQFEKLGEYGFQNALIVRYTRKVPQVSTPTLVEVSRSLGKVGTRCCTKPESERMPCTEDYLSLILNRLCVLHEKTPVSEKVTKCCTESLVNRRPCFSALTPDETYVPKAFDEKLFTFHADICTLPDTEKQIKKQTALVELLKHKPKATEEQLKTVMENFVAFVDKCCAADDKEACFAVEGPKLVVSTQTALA
Chain of Fibroblast growth factor 2 (Homo sapiens) (P09038 whole entry, looked up): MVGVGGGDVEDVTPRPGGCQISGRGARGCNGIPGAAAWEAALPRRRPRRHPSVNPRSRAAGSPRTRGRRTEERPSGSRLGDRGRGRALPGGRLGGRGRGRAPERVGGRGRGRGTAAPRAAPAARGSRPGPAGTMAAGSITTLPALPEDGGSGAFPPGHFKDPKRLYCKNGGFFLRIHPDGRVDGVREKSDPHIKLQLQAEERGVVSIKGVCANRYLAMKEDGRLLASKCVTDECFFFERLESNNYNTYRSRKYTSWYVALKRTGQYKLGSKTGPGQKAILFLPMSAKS
Chain of Concanavalin-A (Canavalia ensiformis) (P02866 whole entry, looked up): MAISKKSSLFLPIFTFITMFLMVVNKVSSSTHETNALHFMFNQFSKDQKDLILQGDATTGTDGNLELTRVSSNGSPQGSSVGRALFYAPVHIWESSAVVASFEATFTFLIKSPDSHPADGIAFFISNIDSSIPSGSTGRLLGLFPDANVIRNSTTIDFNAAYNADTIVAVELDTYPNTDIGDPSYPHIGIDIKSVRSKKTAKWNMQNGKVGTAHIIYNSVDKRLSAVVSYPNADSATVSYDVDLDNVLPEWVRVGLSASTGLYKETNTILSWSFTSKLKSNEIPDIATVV
Chain of Follistatin (Homo sapiens) (P19883 whole entry, looked up): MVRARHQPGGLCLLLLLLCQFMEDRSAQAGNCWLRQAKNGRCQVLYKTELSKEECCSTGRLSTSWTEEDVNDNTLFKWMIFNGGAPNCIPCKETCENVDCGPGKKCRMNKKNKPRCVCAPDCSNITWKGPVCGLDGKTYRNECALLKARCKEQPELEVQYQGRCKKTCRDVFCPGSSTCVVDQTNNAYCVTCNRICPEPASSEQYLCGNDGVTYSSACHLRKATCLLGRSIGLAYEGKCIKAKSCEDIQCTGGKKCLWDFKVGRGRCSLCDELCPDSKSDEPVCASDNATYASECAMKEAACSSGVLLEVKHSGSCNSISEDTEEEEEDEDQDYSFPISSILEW
Chain of Focal adhesion kinase 1 (Homo sapiens) (Q05397 whole entry, looked up): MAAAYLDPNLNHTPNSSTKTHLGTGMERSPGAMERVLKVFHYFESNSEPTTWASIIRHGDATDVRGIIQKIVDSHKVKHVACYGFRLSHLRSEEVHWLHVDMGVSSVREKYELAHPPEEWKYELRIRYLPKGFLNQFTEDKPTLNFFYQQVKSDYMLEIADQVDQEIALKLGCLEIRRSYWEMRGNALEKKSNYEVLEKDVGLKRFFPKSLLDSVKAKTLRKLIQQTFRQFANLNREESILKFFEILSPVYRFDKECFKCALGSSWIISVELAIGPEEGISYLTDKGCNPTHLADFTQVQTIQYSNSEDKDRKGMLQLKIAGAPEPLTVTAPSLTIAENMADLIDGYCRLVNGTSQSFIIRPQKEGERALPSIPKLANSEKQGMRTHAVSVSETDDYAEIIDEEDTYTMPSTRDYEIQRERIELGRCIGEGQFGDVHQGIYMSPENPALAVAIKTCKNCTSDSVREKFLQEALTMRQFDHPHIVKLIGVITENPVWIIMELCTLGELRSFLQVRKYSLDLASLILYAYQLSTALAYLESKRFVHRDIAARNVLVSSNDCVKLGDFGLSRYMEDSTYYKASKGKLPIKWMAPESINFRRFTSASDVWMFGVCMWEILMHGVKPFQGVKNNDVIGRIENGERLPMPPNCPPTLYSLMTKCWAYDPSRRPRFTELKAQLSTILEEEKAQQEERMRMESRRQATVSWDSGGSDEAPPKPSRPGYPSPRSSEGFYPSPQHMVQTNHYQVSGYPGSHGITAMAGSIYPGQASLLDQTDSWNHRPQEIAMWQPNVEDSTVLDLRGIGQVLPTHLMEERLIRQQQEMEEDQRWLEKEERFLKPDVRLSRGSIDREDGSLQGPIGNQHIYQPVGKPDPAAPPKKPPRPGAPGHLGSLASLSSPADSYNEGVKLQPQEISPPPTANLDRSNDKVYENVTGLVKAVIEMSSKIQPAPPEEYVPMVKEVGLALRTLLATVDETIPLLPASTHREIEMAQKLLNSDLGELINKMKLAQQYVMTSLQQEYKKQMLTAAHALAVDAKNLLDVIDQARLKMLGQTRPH

In the case of `CO[C@H]1O[C@H](CO)[C@@H](OC(=O)Nc2ccccc2-c2ccccc2)[C@H](OC(=O)Nc2ccc3c(c2)OCO3)[C@H]1OC(=O)Nc1ccc2c(c1)OCO2`, the composite z-score is 0.902 in assay [1]; 0.211 in assay [3]; -0.103 in assay [4]; 0.498 in [5]; 2.8 in [6]; 1.11 in [7]. Further, the composite z-score in [8] turned out to be 1.31; in [9] it was 0.454; in [10], 1.06; in assay [11], 1.02; in assay [12], 1.24; in [13], 1.11. The composite z-score is 0.941 in assay [14]; 1.23 in assay [15]; 0.993 in assay [16]; 0.63 in assay [18]; 1.1 in [19]. In addition, the composite Z-score in assay [2] is 0.806 (inactive). Further, the figures for the z-score in [17] and in assay [20] were -0.499 and -6.15 (inactive), respectively.

Turning to `C[C@@H]1ON(c2ccc(C(=O)OC(C)(C)C)cc2)[C@H](c2ccc(O)cc2)[C@H]1C(=O)N1C(=O)OC[C@H]1Cc1ccccc1`, the composite z-score in [1] was 0.31; in assay [3], 0.0836; in [4] it was -0.0449; in assay [5], 0.217; in assay [6], 0.58; in [7], 0.581. For the same compound, the composite z-score in [8] stood at 1.31; in assay [9], 0.448; in assay [10] it was 1.03; in [11], 0.249; in assay [12] it was 1.03; in assay [13], 0.437. Further, the composite z-score was 0.584 in assay [14]; 0.472 in [15]; 0.382 in [16]; 1.29 in [18]; 0.828 in assay [19]. Also, the composite Z-score in assay [2] is 0.522 (inactive). The z-score in assay [17] is -1.49; in assay [20] it was -0.416 (inactive).

As to `C=CCC(OC(C)=O)[C@@H]1[C@@H](N(Cc2ccc(-c3cccc(C(F)(F)F)c3)o2)C(=O)c2ccc(C)cc2)c2cc(OCCCO)ccc2N1C(=O)c1ccc2ccccc2c1` (stereo not given in full), the composite z-score was 0.149 in assay [1]; -0.0377 in assay [3]; -0.14 in assay [4]; 0.151 in assay [5]; 0.387 in [6]; -0.0397 in assay [7]. Besides, the composite z-score in assay [8] is -0.285; in [9], 0.287; in [10], 0.0961; in assay [11] it was -0.276; in assay [12], -0.207; in [13], 0.187. The composite z-score in assay [14] was 0.188; in assay [15] it was 0.908; in [16], 0.0013; in assay [18] it was 0.398; in [19] it was -0.0998. Also, the composite Z-score in [2] was -0.0045 (inactive). The z-score in assay [17] is 1.23; in assay [20] it was -0.0536 (inactive).

Turning to `C=C(/C(=C/C[C@H](OC(=O)c1ccncc1)c1ccc(CO)o1)c1cc(C(=O)OC)ccc1OC)C(C)C`, the composite z-score was 0.0703 in assay [1]; -0.0414 in assay [3]; -0.116 in assay [4]; 0.541 in assay [5]; 1.4 in assay [6]; 0.285 in assay [7]. In addition, the composite z-score in assay [8] was 1.05; in assay [9], 0.85; in assay [10], 0.557; in assay [11], 2; in [12], 1.02; in [13], -0.0585. The composite z-score in assay [14] is 0.448; in [15], 1.07; in [16] it was 1.21; in [18] it was 1.14; in [19], 0.433. In assay [2], the composite Z-score was -0.442 (inactive). Besides, the z-score is -0.432 in [17] and -1.32 (inactive) in [20].

`COC(=O)c1cn(C[C@@H](Cc2ccccc2)NC(=O)N[C@H](CO)CCc2oc(C(C)=O)c(C(=O)OC)c2C(=O)OC)nn1`: the composite z-score is -0.0181 in assay [1]; 0.134 in assay [3]; -0.128 in [4]; 0.182 in assay [5]; 0.5 in [6]; 0.421 in [7]. Besides, the composite z-score in [8] was found to be 1.01; in assay [9], 1.15; in assay [10], 0.299; in [11], 1.42; in assay [12], 0.533; in assay [13] it was 0.192. Moreover, the composite z-score in assay [14] came out at 0.729; in assay [15], 1.02; in [16], 0.86; in [18], 1.17; in assay [19], 0.235. Also, the composite Z-score in assay [2] was 0.055 (inactive). Also, the z-score in assay [17] is 0.642; in assay [20], -0.373 (inactive).

For `COc1cccc(/C=C/C=O)c1`, the composite z-score was 0.865 in [1]; 0.147 in [3]; 0.142 in [4]; -0.124 in [5]; 0.155 in assay [6]; -0.12 in assay [7]. In addition, the composite z-score was -0.146 in [8]; 0.552 in assay [9]; -0.52 in [10]; 0.0592 in assay [11]; 0.203 in assay [12]; -0.0159 in [13]. For the same compound, the composite z-score in [14] is -1.77; in [15], 0.261; in [16], 0.316; in [18], -0.0262; in assay [19] it was 0.205. Moreover, the composite Z-score in [2] was -0.245 (inactive). Moreover, the z-score in [17] is 1.47; in assay [20] it was -1.36 (inactive).
